This is a sample that favours compounds with a hit; in the whole collection about 5.6% have one here.
Cardio protect: protects H9c2 cardiomyocytes from peroxide injury | H2O2 injury protection, ATPLite, 2 h | actives 0.63% (n = 360,000) | protection from H2O2 cell death, % at 20 µM;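 active means compounds giving at least 50% protection of heart cells from peroxide-induced death in the single-dose screen, raw or plate-pattern-corrected value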;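 further: 0% = DMSO wells with peroxide and 100% = DMSO wells without peroxide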
ALR inh: human ALR oxidase inhibition via reduced H2O2; inhibition, % (no concentration beside the values); actives 3.8% (n = 290,000); AID 485317; purified ALR, DTT oxidation, H2O2 HRP-luminol luminescence;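 active means mean replicate inhibition above about 79%, with every replicate also reaching it, limit read from the data; inconclusive means only one of the two criteria met; inactive means mean below limit and not every replicate reaching it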
Target sequence (P55789 whole entry, looked up): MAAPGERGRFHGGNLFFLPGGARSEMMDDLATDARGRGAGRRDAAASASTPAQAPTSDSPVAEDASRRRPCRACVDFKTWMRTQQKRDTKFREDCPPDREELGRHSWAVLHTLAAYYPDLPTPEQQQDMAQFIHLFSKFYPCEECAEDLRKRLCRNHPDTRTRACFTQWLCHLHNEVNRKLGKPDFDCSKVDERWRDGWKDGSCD
M18AAP inhibitor: PfM18AAP enzyme inhibition; recombinant PfM18AAP, H-Glu-NHMec fluorogenic cleavage; inhibition, % at 7.35 µM; actives 1.2% (n = 290,000); AID 1822;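 active means inhibition above the campaign mean inhibition over all tested compounds plus 3 SD, cut at about 28% in these data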;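 further: 0% = plate median of test compound wells and 100% = 2 mM ZnCl2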
PfG6PD inh: PfG6PD (Plasmodium falciparum) enzyme inhibition | inhibition, % at 20 µM | actives 0.78% (n = 350,000) | PfGluPho enzyme, NADPH resazurin-diaphorase fluorescence;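 active means inhibition reaching at least a set limit at 20 µM in the primary screen, cut at about 59% in these data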;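 further: 0% = DMSO wells with substrate and 100% = DMSO wells lacking glucose-6-phosphate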
PHOSPHO1 block: inhibitors of human PHOSPHO1 phosphatase; Q8TCT1; recombinant PHOSPHO1, absorbance phosphatase assay; inhibition, % at 13.3 µM; actives 1.1% (n = 290,000); AID 1565; in the data active means inhibition above about 60%
Target sequence (Q8TCT1 whole entry, looked up): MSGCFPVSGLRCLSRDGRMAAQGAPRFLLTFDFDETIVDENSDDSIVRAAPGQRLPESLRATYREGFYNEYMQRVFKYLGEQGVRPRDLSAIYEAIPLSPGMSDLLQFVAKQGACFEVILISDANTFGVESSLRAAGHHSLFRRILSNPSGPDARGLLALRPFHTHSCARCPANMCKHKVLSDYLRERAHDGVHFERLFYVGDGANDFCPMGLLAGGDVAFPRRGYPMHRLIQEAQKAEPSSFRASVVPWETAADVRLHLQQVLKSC
* marks the source's active call; other numbers are inactive results; ? = inconclusive; / = no result shown.

SMILES | Cardio protect | ALR inh | M18AAP inhibitor | PfG6PD inh | PHOSPHO1 block
CC(C)(C)C1=Nn2c(nnc2-c2ccccn2)SC1 | 0 | -1 | 7 | 55 | 63*
NC(=O)c1cccc(Nc2nc(C(N)COCc3ccccc3)cs2)n1 (stereo not given) | 88* | / | / | / | /
CCN(C(=O)COC(=O)/C=C/c1cccc([N+](=O)[O-])c1)c1c(N)n(Cc2ccccc2)c(=O)[nH]c1=O | -2 | / | / | 2 | /
Cc1nnc(SCC(=O)Nc2sc3c(c2C(N)=O)CCC(C)C3)[nH]c1=O (stereo not given) | 3 | 45 | / | 4 | /
CCOc1cc(/C=C\c2nc(O)c([N+](=O)[O-])c(=O)[nH]2)ccc1OC(C)C | 0 | 7 | -10 | 2 | 28
O=C(CSc1nnc(-c2cccnc2)n1Cc1ccco1)c1ccccc1 | 50* | 74 | -2 | 19 | -46
COc1ccc(CNCc2c(F)cccc2F)cc1OC | -8 | -4 | 1 | -7 | 19
Cc1cccc(-c2nc(CS(=O)CC(=O)NCCc3ccccc3)c(C)o2)c1 (stereo not given) | -3 | 34 | 2 | 10 | 29
CCCCCCC(C)n1[nH]c(=O)c2c(C)cc(C)nc21 (stereo not given) | -9 | -5 | 0 | 11 | 28
CCOc1cc(/C=C/c2nc3ccccc3c(=O)[nH]2)ccc1O | 57* | / | -6 | 14 | 1
O=C1NC(=O)C([N+](=O)[O-])=C(O)C1=O | -5 | / | / | -17 | /
CCc1noc(C)c1C(=O)N1CCCC(N2CCN(c3cccc(Cl)c3)CC2)C1 (stereo not given) | 0 | 14 | -7 | -1 | 8
Cc1c(N=Cc2cc3c(cc2[N+](=O)[O-])OCO3)cccc1[N+](=O)[O-] | 72* | 32 | / | 43 | /
O=C(CCCn1c(=S)[nH]c2ccccc2c1=O)N1CCCCC1 | 11 | 75 | 12 | -3 | 14
COc1ccc(/C=N/NC(=O)c2ccc(COc3cccc4cccnc34)cc2)cc1OC | 54* | -10 | -6 | -7 | -6
CCn1c(SCC(=O)Nc2ccc(N(C)C)cc2)nnc1-c1ccco1 | 0 | / | 8 | 45 | 16
Nc1ccc2nc[nH]c2c1 | -16 | 99* | -7 | 27 | 0
O=C(NCCc1ccccc1)c1ccc(-c2ccc(F)c(F)c2)c2ccoc12 | -3 | / | / | / | /
CC1CN(S(=O)(=O)c2cccc(C(=O)Nc3ccccc3N3CCCC3)c2)CC(C)O1 (stereo not given) | 8 | 97* | / | 2 | /
CC(C)(C)NC(=O)CSc1nc2ccc(Nc3nc(N4CCOCC4)nc(N4CCOCC4)n3)cc2s1 | 91* | 99* | -2 | 20 | 16
CCCCOC(=O)c1cc(-c2ccc(/C=N/n3cnnc3)o2)ccc1Cl | 21 | -12 | 7 | 4 | /
O=c1c2ccccc2nc(N/N=C/c2c(O)ccc3ccccc23)n1O | -10 | -9 | 30* | 12 | 66*
CCN(Cc1ccccc1)C(c1cc2cc(C)ccc2[nH]c1=O)c1nnnn1CCOC (stereo not given) | 10 | -8 | -4 | 25 | 74*
COc1ccc(N2C(=O)CSC2c2ccc([N+](=O)[O-])cc2)cc1 (stereo not given) | 13 | 98* | -9 | 4 | 36
CC[C@H]1OC(=O)[C@H](C)[C@@H](O[C@H]2C[C@@](C)(OC)[C@@H](O)[C@H](C)O2)[C@H](C)[C@@H](O[C@@H]2O[C@H](C)C[C@H](N(C)C)[C@H]2O)[C@](C)(O)C[C@@H](C)C(=NOCOCCOC)[C@H](C)[C@@H](O)[C@]1(C)O | -1 | -16 | -1 | -18 | 31
SMILES | Cardio protect | ALR inh | M18AAP inhibitor | PfG6PD inh | PHOSPHO1 block
CCNC(=O)CCS(=O)(=O)c1ccc2ccccc2c1 | -8 | 99* | -4 | 30 | 6
COc1ccc(-c2nc3ncccn3c2Nc2ccc3c(c2)OCCO3)cc1 | 14 | / | -2 | 6 | 16
Cc1c(N=Nc2ccc(O)cc2)c(=O)n(-c2ccccc2)n1C | 8 | 1 | 13 | -4 | 13
Cn1nc(C2CC2)cc1NC(=O)C1(C)CCN1C(=O)CC(c1ccccc1)c1ccccc1 (stereo not given) | 6 | / | / | / | /
Oc1c(Br)cc(Br)cc1/C=N/c1nccs1 | 57* | 1 | / | -2 | /
CC(CN1c2ccccc2Sc2ccccc21)N(C)C (stereo not given) | 12 | 99* | -4 | 10 | -14
Cc1c(N=C2C=CC(=O)c3ccccc32)c(=O)n(-c2ccccc2)n1C | -26 | / | 9 | 86* | -2
O=C(CCCn1c(=S)[nH]c2ccccc2c1=O)NC1CCCCC1 | -2 | 79* | 3 | -6 | 21
COC(=O)c1c(NC(=S)Nc2ccc(C(=O)N3CCOCC3)cc2)sc2c1CCC2 | 10 | / | 2 | -8 | -6
COCCn1ccc2c(OCC(=O)Nc3cc(OC)ccc3OC)cccc2c1=O | 36 | -7 | / | 1 | /
COc1ccc(CCNC(=O)c2cc(-c3cc(C)ccc3O)n[nH]2)cc1OC | 17 | 96* | 7 | -13 | -3
Nc1nnc(SCC(=O)c2ccc3ccccc3c2)s1 | / | -31 | 5 | 12 | 75*
Cc1c(N=C2NN=C(c3c[nH]c4ccccc34)CS2)c(=O)n(-c2ccccc2)n1C | -3 | / | 10 | 32 | -36
CCC(C)NC(=O)[C@H]1N2C(=O)c3c(ccc(OC)c3OC)C2SC1(C)C (stereo not given in full) | 4 | 0 | 1 | -10 | 42
CCC(=O)N1CCc2cc(S(=O)(=O)CCC(=O)N3CCN(c4ccc(F)cc4)CC3)ccc21 | -1 | 18 | -6 | 3 | 22
Cc1ccc(Cc2c(-c3ccc(C#N)cc3)nc3ccc(Cl)cn23)cc1 | 1 | / | / | / | /
CCC(C(=O)N1CCN(Cc2ccc3c(c2)OCO3)CC1)n1c(=O)[nH]c2ccccc2c1=O (stereo not given) | 6 | -2 | 6 | -14 | 70*
COC(=O)N(C)C[C@H]1OCc2cnnn2CCCC(=O)N([C@H](C)CO)C[C@H]1C | -1 | / | / | -16 | /
Cc1ccccc1-c1cccc([C@@H]2C[C@H]3[C@H](CON3C)CN2Cc2cc(Cl)cc(Cl)c2)c1 | -16 | / | / | -1 | /
CCOc1cc(/C=C(\C#N)c2nc3ccccc3[nH]2)ccc1OC(C)C(=O)O (stereo not given) | 6 | 98* | 5 | -17 | 20
O=C(NCCCN1CCOCC1)c1ccc2c(c1)N(Cc1ccccc1)CCS2 | -2 | 99* | -5 | 6 | 33
COc1cc(NC(=O)c2cc([N+](=O)[O-])ccc2NC(=O)CN2CCN(c3ccccn3)CC2)cc(OC)c1 | 55* | / | 7 | 17 | 10
COc1ccc(NC(=S)N(Cc2ccc(Cl)cc2)Cc2ccc(C(=O)O)cc2)cc1Cl | -4 | 96* | 2 | 11 | -1
COc1ccc(OCC(=O)Sc2ccc(C)cc2)cc1 | 17 | 98* | -4 | 8 | -4
C[C@H](CO)N1C[C@H](C)[C@H](CN(C)C(=O)c2ccc3ccn(C)c3c2)OCc2cnnn2CCCC1=O | 13 | / | / | -6 | /
SMILES | Cardio protect | ALR inh | M18AAP inhibitor | PfG6PD inh | PHOSPHO1 block
Cc1ccc(-c2cnn3c(N4CCOCC4)cc(C)nc23)cc1 | -11 | 93* | 4 | 21 | 40
CC(=O)N1CCCC(C)(C(=O)Nc2ccc3oc(C)nc3c2)C1 (stereo not given) | 3 | / | / | / | /
COc1ccc(-c2ccc(C(=O)Nc3cccc(C(F)(F)F)c3)c3occc23)c(C)c1 | -20 | / | / | / | /
COc1ccc(C(=O)NCCCNC(=O)c2cnccn2)cc1 | -1 | -7 | 0 | -8 | 12
Oc1ccc(NC(=S)Nc2ccc(O)cc2)cc1 | 2 | 99* | 12 | 16 | -29
CCCNC(=O)C[C@@H]1C[C@H]2c3cc(NC(=O)c4ccc5c(c4)OCO5)ccc3O[C@H]2[C@@H](CO)O1 | -19 | / | / | -10 | /
O=C(NNC(=S)Nc1ccccc1)C1CCCCC1 | -9 | 43 | 1 | 18 | -12
